Source: PubChem BioAssay AID652162 (Broad Institute, 2013)
Hit rate of the full screen: of about 350,000 compounds, about 840 (0.24%) were called active. Only a selection was taken, and actives are over-represented in it overall. Values without a mark were called inactive. Rule as the data show it: active = inhibition above about 10%; inactive = the rest.

Target: Toxin B (Clostridioides difficile) (UniProt P18177)
Experiment: TcdB glycohydrolase inhibitors, primary screen, biochemical, single point, plate reader (AID 652162)
Details: TcdB glycohydrolase enzymatic assay, at 9.99 µM, hits give high values

Sequence of Toxin B (Clostridioides difficile) (P18177 whole entry, looked up): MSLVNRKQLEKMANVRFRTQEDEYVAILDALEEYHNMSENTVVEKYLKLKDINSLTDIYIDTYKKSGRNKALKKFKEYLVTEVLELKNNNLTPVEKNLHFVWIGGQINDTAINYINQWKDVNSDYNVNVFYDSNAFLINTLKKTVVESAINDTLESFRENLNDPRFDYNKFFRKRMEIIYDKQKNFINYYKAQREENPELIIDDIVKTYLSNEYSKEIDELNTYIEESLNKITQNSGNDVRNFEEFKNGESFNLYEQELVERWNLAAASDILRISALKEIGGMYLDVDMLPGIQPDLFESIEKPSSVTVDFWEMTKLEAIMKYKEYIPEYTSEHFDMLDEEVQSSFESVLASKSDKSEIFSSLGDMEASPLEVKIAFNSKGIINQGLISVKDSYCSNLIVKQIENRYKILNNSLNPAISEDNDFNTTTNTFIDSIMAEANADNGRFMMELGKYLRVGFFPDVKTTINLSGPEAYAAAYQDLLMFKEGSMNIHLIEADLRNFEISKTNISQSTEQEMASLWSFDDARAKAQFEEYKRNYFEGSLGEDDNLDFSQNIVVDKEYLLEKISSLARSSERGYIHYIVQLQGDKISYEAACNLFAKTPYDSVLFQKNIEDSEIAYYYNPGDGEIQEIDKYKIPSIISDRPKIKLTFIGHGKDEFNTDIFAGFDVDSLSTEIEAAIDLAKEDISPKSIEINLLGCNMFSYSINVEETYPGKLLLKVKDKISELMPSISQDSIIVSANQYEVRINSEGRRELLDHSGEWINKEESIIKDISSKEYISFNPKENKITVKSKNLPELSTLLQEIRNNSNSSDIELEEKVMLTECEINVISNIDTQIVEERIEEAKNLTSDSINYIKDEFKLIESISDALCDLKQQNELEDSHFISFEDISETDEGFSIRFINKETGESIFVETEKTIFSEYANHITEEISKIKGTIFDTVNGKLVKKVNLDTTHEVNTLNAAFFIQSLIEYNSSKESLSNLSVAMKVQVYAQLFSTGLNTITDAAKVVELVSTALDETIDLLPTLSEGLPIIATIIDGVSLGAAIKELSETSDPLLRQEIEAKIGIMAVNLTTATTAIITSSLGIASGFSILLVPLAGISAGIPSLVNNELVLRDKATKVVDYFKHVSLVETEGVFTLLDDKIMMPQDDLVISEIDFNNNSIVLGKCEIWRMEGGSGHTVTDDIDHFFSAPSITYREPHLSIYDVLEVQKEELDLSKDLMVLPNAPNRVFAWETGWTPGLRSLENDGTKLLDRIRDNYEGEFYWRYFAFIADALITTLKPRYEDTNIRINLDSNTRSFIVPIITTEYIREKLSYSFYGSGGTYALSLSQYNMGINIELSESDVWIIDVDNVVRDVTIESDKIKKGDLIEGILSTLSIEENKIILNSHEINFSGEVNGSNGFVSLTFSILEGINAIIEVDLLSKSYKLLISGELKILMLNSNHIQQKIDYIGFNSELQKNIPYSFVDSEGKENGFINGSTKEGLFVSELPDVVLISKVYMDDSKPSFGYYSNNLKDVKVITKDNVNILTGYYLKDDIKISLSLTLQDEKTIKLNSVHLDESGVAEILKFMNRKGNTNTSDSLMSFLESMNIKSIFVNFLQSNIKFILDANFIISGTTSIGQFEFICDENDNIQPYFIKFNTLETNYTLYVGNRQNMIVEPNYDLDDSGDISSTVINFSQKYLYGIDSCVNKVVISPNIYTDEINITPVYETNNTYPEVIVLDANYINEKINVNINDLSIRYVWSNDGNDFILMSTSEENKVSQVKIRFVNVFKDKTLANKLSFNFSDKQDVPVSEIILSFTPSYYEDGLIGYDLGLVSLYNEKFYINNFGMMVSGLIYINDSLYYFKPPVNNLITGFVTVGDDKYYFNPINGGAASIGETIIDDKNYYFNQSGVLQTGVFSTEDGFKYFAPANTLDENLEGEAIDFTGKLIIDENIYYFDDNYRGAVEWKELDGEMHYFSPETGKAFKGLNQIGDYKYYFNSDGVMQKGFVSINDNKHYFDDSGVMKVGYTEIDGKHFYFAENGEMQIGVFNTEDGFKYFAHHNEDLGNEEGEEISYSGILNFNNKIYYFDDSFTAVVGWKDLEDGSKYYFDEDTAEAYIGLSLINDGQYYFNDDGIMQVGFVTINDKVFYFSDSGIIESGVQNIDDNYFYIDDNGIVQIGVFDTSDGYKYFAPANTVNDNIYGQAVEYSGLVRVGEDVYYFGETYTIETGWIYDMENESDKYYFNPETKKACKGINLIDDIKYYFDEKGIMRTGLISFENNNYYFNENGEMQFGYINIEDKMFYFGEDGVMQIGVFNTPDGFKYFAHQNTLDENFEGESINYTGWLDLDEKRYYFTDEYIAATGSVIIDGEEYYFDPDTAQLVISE

| Compound | inhibition |
| --- | --- |
| C[C@@H]1CCCCO[C@@H](CN(C)C(=O)NC2CCCCC2)[C@@H](C)CN([C@H](C)CO)C(=O)c2cc(NC(=O)CCCCCC(=O)Nc3ccccc3N)ccc2O1 | 0.319% |
| Cc1noc(C)c1NC(=O)N[C@@H]1CC[C@H](CC(=O)Nc2ccccc2)O[C@H]1CO | 2.14% |
| CCS(=O)(=O)N1CCC2(CC1)CN(Cc1ccc3c(c1)OCO3)[C@H](CO)c1[nH]c3cc(OC)ccc3c12 | 0.545% |
| C[C@H](CO)N1C[C@H](C)[C@H](CN(C)Cc2ccc3c(c2)OCO3)OCCCC[C@H](C)Oc2ccc(NC(=O)c3ccccc3)cc2C1=O | -0.045% |
| COc1ccccc1CNC(=O)C[C@@H]1CC[C@H]2[C@@H](COc3ccc(NS(=O)(=O)c4ccc(C)cc4)cc3C(=O)N2C)O1 | 0.867% |
| CCS(=O)(=O)Nc1ccc2c(c1)C(=O)N(C)C[C@@H](OC)[C@@H](C)CN(C(=O)COC)[C@H](C)CO2 | -1.04% |
| COc1ccccc1-n1c(SCC(=O)O)nc2sc3c(c2c1=O)CCC3 | -0.511% |
| COc1ccc(C#Cc2ccc([C@H]3[C@H]4CN(C(=O)c5ccncc5)CC(=O)N4[C@H]3CO)cc2)cc1 | -0.009% |
| O=C(CCN1CCCCC1)N[C@H]1CC[C@H](CCNS(=O)(=O)c2ccc(F)cc2)O[C@@H]1CO | 0.554% |
| COc1ccccc1NC(=O)N1CC(=O)N2[C@H](C1)[C@H](c1ccc(C#Cc3ccccc3)cc1)[C@@H]2CO | 0.309% |
| COc1ccc(NC(=O)N(C)C[C@H]2Oc3c(NC(=O)C4CC4)cccc3C(=O)N([C@@H](C)CO)C[C@@H]2C)cc1 | -0.546% |
| COC1=C/C(=C/c2c(N)n3nc(CC(=O)N4CCOCC4)sc3nc2=O)C=CC1=O | 11.3% (active) |
| O=C(C[C@@H]1C[C@@H]2c3cc(NC(=O)Nc4ccc(F)cc4)ccc3O[C@@H]2[C@H](CO)O1)NCC(F)(F)F | 0.33% |
| COc1cccc(OC)c1C(=O)NC(=S)NCc1ccco1 | 1.13% |
| COc1ccc(NC(=O)Nc2ccc3c(c2)C(=O)N([C@H](C)CO)C[C@H](C)[C@H](CN(C)C(=O)Nc2c(C)noc2C)OCCCC[C@@H](C)O3)cc1 | 0.188% |
| COc1ccc(C(C)NC(=O)C23CC4CC(CC(C4)C2)C3)cc1 (stereo unspecified) | 0.441% |
| CCOC(=O)CNC(=O)CSc1ncccc1-c1nc2ccccc2[nH]1 | -7.68% |
| C[C@H](O)C#Cc1ccc([C@@H]2[C@@H](CO)N3CCCCN(C(=O)c4ccncc4)C[C@@H]23)cc1 | 0.304% |
| CO[C@@H]1CN(C)C(=O)c2cc(NC(=O)C3CC3)ccc2OC[C@H](C)N(C(=O)c2ccccc2F)C[C@H]1C | 0.856% |
| O=C(Nc1cccc(Cl)c1)N[C@@H]1CC[C@@H](CCNC(=O)C2CCOCC2)O[C@@H]1CO | -0.908% |
| O=Cc1cn(Cc2ccc(F)cc2Cl)c2ccccc12 | -0.141% |
| CC(=O)C1=CCC(c2ccccc2)N(S(=O)(=O)c2ccc(C)cc2)C1 (stereo unspecified) | 13.2% (active) |
| C[C@@H]1CN([C@@H](C)CO)C(=O)c2cc(C#CCN(C)C)cnc2O[C@H]1CN(C)S(=O)(=O)c1cn(C)cn1 | 1.29% |

| Compound | inhibition |
| --- | --- |
| CCC(=O)N1C[C@@H](C)[C@H](OC)CN(C)C(=O)c2ccc(NC(=O)COC)cc2OC[C@@H]1C | -0.964% |
| CCOc1ccc(C(CC(=O)O)NC(=O)C23CC4CC(CC(C4)C2)C3)cc1OC (stereo unspecified) | 12.9% (active) |
| C[C@@H]1CN([C@H](C)CO)C(=O)CCCn2cc(nn2)CO[C@@H]1CN(C)C(=O)Nc1ccc(-c2cccs2)cc1 | -8.3% |
| O=C(NC[C@H]1[C@@H](c2ccccc2)[C@H](CO)N1CC1CC1)c1cccnc1 | -2.13% |
| O=c1[nH]c(CN2CCOCC2)nc2cc(Cl)ccc12 | 11.3% (active) |
| O=C(C[C@H]1C[C@H]2c3cc(NC(=O)c4ccc5c(c4)OCO5)ccc3O[C@H]2[C@@H](CO)O1)NCc1cccc(F)c1 | 15.2% (active) |
| COC(=O)Cc1nnn2c1[C@H](C)[C@@H](OC)c1cc(Br)ccc1-2 | 0.213% |
| CNC[C@H]1OCCCC[C@H](C)Oc2ccc(NS(=O)(=O)c3ccc(Cl)cc3)cc2C(=O)N([C@@H](C)CO)C[C@@H]1C | 0.862% |
| CN(CCOc1ccccc1)Cc1nc2cc(Cl)ccc2c(=O)[nH]1 | -0.715% |
| CO[C@H]1CN(C)C(=O)c2cc(NS(=O)(=O)CC(F)(F)F)ccc2OC[C@H](C)N(C(=O)c2ccc3c(c2)OCO3)C[C@H]1C | 0.021% |
| C/C(=N\NC(=O)CSc1nc2ccccc2c(=O)n1-c1ccccc1C)c1cccs1 | 11.8% (active) |
| O=C(NNC(=O)c1csc(-c2cccnc2)n1)Nc1ccc(Cl)cc1 | 0.087% |
| COCC(=O)Nc1ccc2c(c1)C(=O)N(C)[C@@H]1CC[C@@H](CC(=O)NCC(F)(F)F)O[C@H]1CO2 | 0.945% |
| CC(C)NC(=O)Nc1ccc2c(c1)C(=O)N([C@H](C)CO)C[C@H](C)[C@@H](CN(C)C)OCCCC[C@H](C)O2 | 0.315% |
| O=C(C[C@@H]1C[C@@H]2c3cc(NC(=O)C4CCOCC4)ccc3O[C@@H]2[C@H](CO)O1)NCc1ccncc1 | 0.039% |
| COCCN(C(=O)C(C)C)c1nnc(-c2ccc(C(C)(C)C)cc2)s1 | 10.1% (active) |
| COc1ccc(CN(C)C[C@H]2OCCCC[C@H](C)Oc3ccc(NC(=O)NC4CCCCC4)cc3C(=O)N([C@@H](C)CO)C[C@@H]2C)cc1 | 0.374% |
| Cc1noc(C)c1S(=O)(=O)N(C)C[C@@H]1Oc2c(NS(=O)(=O)c3cn(C)cn3)cccc2C(=O)N([C@H](C)CO)C[C@@H]1C | -0.292% |
| CN(C)C(=O)c1ccc(-c2ccc([C@H]3[C@H](CO)N4CCCCN(S(C)(=O)=O)C[C@@H]34)cc2)cc1 | -1.71% |
| COc1ccc(S(=O)(=O)N(C)C[C@@H]2Oc3ccc(NC(=O)C4CC4)cc3CC(=O)N([C@@H](C)CO)C[C@@H]2C)cc1 | 0.342% |
| COc1ccc(S(=O)(=O)Nc2ccc3c(c2)C(=O)N([C@H](C)CO)C[C@@H](C)[C@H](CN(C)C(=O)c2ccncc2)OCCCC[C@@H](C)O3)cc1 | 1.52% |
| N#C[C@H]1N[C@H](CO)[C@H]1c1ccc(-c2cccc(F)c2)cc1 | -1.58% |
| C[C@H](CO)N1C[C@H](C)[C@H](CN(C)S(=O)(=O)c2cccc(F)c2)Oc2ncc(/C=C/c3ccccc3)cc2C1=O | 0.994% |
